Measurements published in PubChem BioAssay.
Several values for one entry are separate records, joined by “and”; a condition that tells them apart may be missing. Equal entries are not always repeated. A structure can be active in one record and inactive in another. Activity calls are given as the source filed them. Rule as the data show it, unless noted: active = inhibition above about 80%; inactive = the rest.

Tests used:
[1] = target: NAD(+) hydrolase SARM1 (Homo sapiens) (UniProt Q6SZW1); test: SARM1 TIR NADase inhibitors, cell lysate, NAD-Glo luminescence (AID 1508614;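 active = compound whose remaining NAD level is above about 45 nM, limit read from the data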;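 also: higher remaining NAD means stronger inhibition of SARM1 NADase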); settings: SAM-TIR HEK293T lysate NADase, at 1 µM, stronger effect = higher value
[2] = target: Mitogen-activated protein kinase 7 (Homo sapiens) (UniProt Q13164); test: ERK5 transactivation activators in reporter cells, primary screen, cell-based, HTS (AID 1508626;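 active = luciferase signal above three times the same-plate solvent-only control wells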;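 also: luciferase driven by Gal4-ERK5 fusion binding five Gal4 sites before minimal TATA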); settings: HeLa Gal4-ERK5 transactivation, 18 h, at 5 µM, stronger effect = higher value
[3] = kinase inhibitors against Plasmodium liver-stage infection, cell-based, known kinase inhibitor set, luminescence, hepatoma host viability (AID 624392; call rule not given here;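 also: infected cells incubated roughly two days before readout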); settings: Plasmodium liver stage in hepatoma cells, luciferase luminescence, concentration not given here; liver cell % of control: measured here: host liver cell viability; parasite % of control: stronger effect = lower value
[4] = LFS_MB_1R medulloblastoma cell growth inhibition, synergistic combos for chromothripsis tumors, cisplatin or BGB combos (AID 1671452); settings: LFS_MB_1R medulloblastoma cells, stronger effect = higher value;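 also: cells exposed for 96 hours before readout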
[5] = CRL2098 osteosarcoma cell growth inhibition, synergistic combos for chromothripsis tumors, BGB or cisplatin IC20 combos (AID 1671454); settings: CRL2098 osteosarcoma cells, drug combinations, stronger effect = higher value;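 also: cells exposed for 96 h before readout; 0% = vehicle DMSO and 100% = killing by high DMSO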
[6] = HD-MB03 medulloblastoma cell growth inhibition, synergistic combos for chromothripsis tumors, BGB or cisplatin IC20 combos (AID 1671455; in the data active = inhibition above about 83%;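 also: 0% = vehicle DMSO and 100% = high DMSO as cytotoxic control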); settings: HD-MB03 medulloblastoma cells, stronger effect = higher value
[7] = UWB1.289 ovarian carcinoma cell growth inhibition, synergistic combos for chromothripsis tumors, BGB or cisplatin combos (AID 1671456); settings: UWB1.289 ovarian carcinoma cells, stronger effect = higher value;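 also: cells exposed to compound for four days; 0% = vehicle DMSO and 100% = killing by high DMSO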
[8] = LFS_MB_2R medulloblastoma cell growth inhibition, synergistic combos for chromothripsis tumors, cisplatin combos (AID 1671457); settings: LFS_MB_2R medulloblastoma cells, stronger effect = higher value;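 also: cells exposed to compound for four days before readout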
[9] = UWB1.289_BRCA1 ovarian cancer growth, cell-based, BGB or cisplatin combinations (AID 1671459); settings: UWB1.289 BRCA1 ovarian carcinoma, drug combinations, stronger effect = higher value
[10] = human astrocyte viability loss, single and combined drugs, cytotoxicity control for chromothriptic childhood tumor combination screen, cell-based, BGB or cisplatin IC20 combos (AID 1671460); settings: Human astrocytes, drug combinations, stronger effect = higher value;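 also: cells exposed to compounds for 96 hours before viability readout; 0% = vehicle and 100% = killing control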
[11] = growth inhibition of CRL1545 osteosarcoma cells, cell-based, cisplatin and BGB IC20 combos (AID 1671464); settings: stronger effect = higher value;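 also: cells exposed to compound for 96 hours before readout; 0% = vehicle DMSO and 100% = high DMSO killing control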
[12] = hESC survival regulators, cell-based (AID 493140; call rule not given here;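 also: cells exposed to compounds for four days before counting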); settings: human embryonic stem cell survival screen; stronger effect = higher value
[13] = liver-stage malaria parasite growth inhibition, primary screen, cell-based, HepG2, luciferase luminescence, HepG2 viability (AID 624349; in the data active = parasite load remaining mostly below about 12%, no sharp cut-off; inactive = mostly above about 10%;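 also: 100% = mean of DMSO negative control wells on the same plate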); settings: P. berghei liver stage in HepG2, luciferase luminescence, concentration not given here; parasite load remaining: stronger effect = lower value; viability: measured here: HepG2 viability without parasites
[14] = viability rescue of complex I mutant cybrids, primary screen, cell-based, galactose medium, ATP luminescence (AID 1645843;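 active = z-score of at least 1.8 in each of two replicates, scored against plate mean and spread of sample wells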;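 also: positive z means more ATP and so rescue of galactose-driven cybrid death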); settings: complex I mutant cybrid cells, 72 h, stronger effect = higher value
[15] = tested on: Hepatitis C virus NS3 helicase; test: HCV NS3 helicase inhibitors, primary screen, biochemical, fluorescence polarization, LOPAC1280 library (AID 687035; in the data active = inhibition above about 37%); settings: Purified HCV NS3 helicase, Cy5-dT15 ssDNA binding fluorescence polarization; stronger effect = higher value; concentration not given here
[16] = Cy5 fluorescence quenching or enhancement artefacts, artefact control for HCV NS3 helicase inhibitor project, biochemical, LOPAC1280 (AID 687037; call rule not given here); settings: Cy5-DNA-NS3h complex fluorescence interference counterscreen
[17] = phospholipid biosynthesis inhibitors in animal cells, primary screen, cell-based, LOPAC library, screen 4 (AID 1347384; call rule not given here); settings: phospholipid biosynthesis inhibition screen, at 10 µM
[18] = inhibitors of Cryptococcus chitosan production, flow cytometry, Cibacron Brilliant Red staining (AID 1347148; call rule not given here;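 also: compound exposure lasted three days at 37 degrees C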); settings: Cryptococcus neoformans chitosan, stronger effect = lower value; at 10 µM unless noted
[19] = circadian clock period modulators, cell-based, LOPAC library, luminescence reporter (AID 2774; call rule not given here;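 also: values are relative to mean of DMSO wells on each plate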); settings: circadian reporter cells, at 7 µM, actives lie on both sides
[20] = measured here: combination with BGB IC40, at 0.05 µM
[21] = measured here: combination with cisplatin, at 0.5 µM
[22] = measured here: combination with cisplatin, at 5 µM
[23] = measured here: combination with BGB at IC20, at 0.5 µM
[24] = measured here: combination with cisplatin at IC20, at 0.5 µM
[25] = measured here: combo with BGB at IC20, at 0.5 µM
[26] = measured here: combo with cisplatin at IC20, at 0.5 µM
[27] = measured here: inhibition with BGB combination, at 0.05 µM
[28] = measured here: inhibition with cisplatin combination, at 0.05 µM
[29] = BGB combination, concentration series, at 5 µM
[30] = cisplatin combination, concentration series, at 5 µM
[31] = measured here: combo with BGB IC20, at 0.5 µM
[32] = measured here: combo with cisplatin IC20, at 0.5 µM
[33] = measured here: with BGB IC20 combination, at 0.5 µM
[34] = measured here: with cisplatin IC20 combination, at 0.5 µM

Mitogen-activated protein kinase 7 (Homo sapiens), sequence (Q13164 whole entry, looked up, the tested form may be a part): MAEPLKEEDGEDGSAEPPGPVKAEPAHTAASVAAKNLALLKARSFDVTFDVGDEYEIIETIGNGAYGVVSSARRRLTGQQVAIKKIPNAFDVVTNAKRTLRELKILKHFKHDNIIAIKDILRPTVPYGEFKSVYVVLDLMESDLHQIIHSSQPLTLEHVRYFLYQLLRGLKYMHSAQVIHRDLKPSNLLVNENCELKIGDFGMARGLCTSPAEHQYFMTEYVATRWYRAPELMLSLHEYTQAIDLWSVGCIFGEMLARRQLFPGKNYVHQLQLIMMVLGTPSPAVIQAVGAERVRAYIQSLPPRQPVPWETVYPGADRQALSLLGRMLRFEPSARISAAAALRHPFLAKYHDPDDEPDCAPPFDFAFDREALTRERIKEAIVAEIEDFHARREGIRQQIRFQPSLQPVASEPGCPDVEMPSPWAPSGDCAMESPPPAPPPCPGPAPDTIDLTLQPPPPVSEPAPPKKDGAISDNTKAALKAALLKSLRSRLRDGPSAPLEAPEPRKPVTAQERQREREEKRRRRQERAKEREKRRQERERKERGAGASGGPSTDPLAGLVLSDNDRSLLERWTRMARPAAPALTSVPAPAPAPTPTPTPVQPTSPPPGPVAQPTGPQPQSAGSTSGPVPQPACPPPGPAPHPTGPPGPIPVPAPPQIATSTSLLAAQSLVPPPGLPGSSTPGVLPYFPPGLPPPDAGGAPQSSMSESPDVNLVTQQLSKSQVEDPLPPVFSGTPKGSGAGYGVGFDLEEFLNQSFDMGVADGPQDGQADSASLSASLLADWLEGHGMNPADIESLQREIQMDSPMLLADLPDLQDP
NAD(+) hydrolase SARM1 (Homo sapiens), sequence (Q6SZW1 whole entry, looked up, the tested form may be a part): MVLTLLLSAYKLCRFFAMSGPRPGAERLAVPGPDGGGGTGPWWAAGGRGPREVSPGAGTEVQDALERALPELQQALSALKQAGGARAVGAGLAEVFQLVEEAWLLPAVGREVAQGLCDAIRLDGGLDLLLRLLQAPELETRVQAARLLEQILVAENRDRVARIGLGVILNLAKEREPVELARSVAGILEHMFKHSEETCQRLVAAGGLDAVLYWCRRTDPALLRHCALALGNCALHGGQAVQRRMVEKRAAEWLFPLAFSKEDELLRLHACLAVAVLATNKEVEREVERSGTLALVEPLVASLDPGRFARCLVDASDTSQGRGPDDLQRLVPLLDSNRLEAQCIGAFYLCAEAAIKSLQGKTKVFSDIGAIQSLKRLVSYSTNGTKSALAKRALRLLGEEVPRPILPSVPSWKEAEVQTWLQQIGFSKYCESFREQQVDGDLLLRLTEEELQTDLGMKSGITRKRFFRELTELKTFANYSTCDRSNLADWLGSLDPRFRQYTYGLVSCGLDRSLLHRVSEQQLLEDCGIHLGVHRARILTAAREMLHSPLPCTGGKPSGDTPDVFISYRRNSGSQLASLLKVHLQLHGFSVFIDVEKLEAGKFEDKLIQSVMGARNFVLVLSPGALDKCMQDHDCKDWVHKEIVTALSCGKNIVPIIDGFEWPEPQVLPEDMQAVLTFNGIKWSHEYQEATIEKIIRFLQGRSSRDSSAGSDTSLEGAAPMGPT

SMILES: CO[C@H]1/C=C/O[C@@]2(C)Oc3c(C)c(O)c4c(O)c(c5c(nc6cc(C)ccn65)c4c3C2=O)NC(=O)/C(C)=C\C=C\[C@H](C)[C@H](O)[C@@H](C)[C@@H](O)[C@@H](C)[C@H](OC(C)=O)[C@@H]1C
- remaining NAD [1]: 10 nM (inactive)
- luciferase signal [2]: 32 AU (inactive)

SMILES: CN(C)CC(C)(C)CNc1nn2c(-c3ccccc3)nnc2cc1C1CCC1
- liver cell % of control [3]: 58.5% and 89.5% and 101%
- parasite % of control [3]: 54.4% (inactive) and 60.7% (inactive) and 52.9% (inactive)

SMILES: C[C@H]1[C@H](C)CC[C@]2(C(=O)O)CC[C@]3(C)C(=CC[C@@H]4[C@@]5(C)C[C@@H](O)[C@H](O)[C@@](C)(CO)[C@@H]5CC[C@]43C)[C@H]12
- luciferase signal [2]: 36 AU (inactive)

SMILES: COc1ccc(-c2nc(N3CCOCC3)c3sc(CN(C)c4ncc(C(=O)NO)cn4)cc3n2)cn1
- inhibition ([4]; at 0.5 µM): 93% (active) and 88.4% (active)
- inhibition [4, 20]: 27.1% and 15.8%
- inhibition [4, 21]: 91.8% and 93.4%
- inhibition [4, 22]: 100% and 102%
- inhibition ([5]; at 0.5 µM): 77.2% (inactive) and 40.2% (inactive)
- inhibition [5, 23]: 83.7% and 62.7%
- inhibition [5, 24]: 71.6% and 16.5%
- inhibition ([6]; at 0.5 µM): 99.8% (active)
- inhibition [6, 25]: 99.7%
- inhibition [6, 26]: 99.9% and 99.8%
- inhibition ([7]; at 0.5 µM): 74.5% (inactive) and 79.8% (inactive)
- inhibition [7, 27]: 5.77% and 13.7%
- inhibition [7, 28]: -4.75% and -1.55%
- inhibition ([8]; at 0.5 µM): 82.2% (active) and 85.4% (active)
- inhibition [8, 21]: 93.9% and 97.3%
- inhibition [8, 22]: 110% and 105%
- inhibition [9, 29]: 118% and 117%
- inhibition ([9]; at 0.5 µM): 79.8% (inactive) and 83.2% (active)
- inhibition [9, 30]: 127% and 131%
- inhibition ([10]; at 0.5 µM): 101% (active) and 102% (active)
- inhibition [10, 31]: 103% and 104%
- inhibition [10, 32]: 100% and 101%
- inhibition ([11]; at 0.5 µM): 88.6% (active) and 47.7% (inactive)
- inhibition [11, 33]: 89.3% and 57.8%
- inhibition [11, 34]: 88% and 41.7%
- inhibition ([11]; single agent, at 0.05 µM): 21.7% and -65.8%
- inhibition ([11]; single agent, at 5 µM): 99.3% and 99%

SMILES: CC[C@H](CO)Nc1nc(NCc2ccccc2)c2ncn(C(C)C)c2n1
- survival [12]: 75.1 (inactive)
- parasite load remaining [13]: 29.6% (inactive)
- viability [13]: 68.3%

SMILES: OCCn1cc(-c2cnc3nnn(Cc4ccc5ncccc5c4)c3n2)cn1
- liver cell % of control [3]: 97.5% and 96.9% and 96.4%
- parasite % of control [3]: 74.3% (inactive) and 94.9% (inactive) and 55.7% (inactive)

SMILES: O=C(O)CCCc1c[nH]c2ccccc12
- z-score [14]: 1.11 (inactive)

SMILES: Cc1cccc(-c2[nH]c(C(C)(C)C)nc2-c2ccc3nccnc3c2)n1
- inhibition [15]: -3% (inactive)
- fluorescence ratio (interference) [16]: 1 (inactive)
- outcome [17]: inactive
- z-score [14]: -1.01 (inactive)

SMILES: Cc1cccc(-c2[nH]c(C(C)(C)C)nc2-c2ccc3c(c2)OCO3)n1
- parasite load remaining [13]: 33.2% (inactive)
- viability [13]: 61.8%

SMILES: Cc1ccc2c(c1)C(=O)[C@]1(O)CCN(c3ccccc3)C1=N2
- fold fluorescence [18]: 7.57 [at 171 µM] (inactive)

SMILES: O=c1c(O)c(-c2cc(O)c(O)c(O)c2)oc2cc(O)cc(O)c12
- period change [19]: -0.075 h (inactive)
- survival [12]: 2.42 (inactive)
- parasite load remaining [13]: 81.9% (inactive) and 74.4% (inactive)
- viability [13]: 106% and 74.8%
- inhibition [15]: 8% (inactive)
- fluorescence ratio (interference) [16]: 1 (inactive)
- outcome [17]: inactive
- z-score [14]: -1.22 (inactive)

SMILES: O=C(c1cc(Cc2n[nH]c(=O)c3ccccc23)ccc1F)N1CCN(C(=O)C2CC2)CC1
- inhibition ([4]; at 0.5 µM): 0.5% (inactive) and -18.6% (inactive)
- inhibition [4, 20]: 4.09% and -28.6%
- inhibition [4, 21]: -5.89% and -28.2%
- inhibition [4, 22]: 10.2% and -13.4%
- inhibition ([5]; at 0.5 µM): -22.2% (inactive) and -52% (inactive)
- inhibition [5, 23]: -38.6% and -22.3%
- inhibition [5, 24]: 8.08% and -53.7%
- inhibition ([6]; at 0.5 µM): 0.63% (inactive) and 3.05% (inactive)
- inhibition [6, 25]: -2.67% and 1.02%
- inhibition [6, 26]: 5.32% and 12.9%
- inhibition ([7]; at 0.5 µM): 3.95% (inactive) and -1.88% (inactive)
- inhibition [7, 27]: -15.9% and -18%
- inhibition [7, 28]: -0.831% and -12.7%
- inhibition ([8]; at 0.5 µM): -13.1% (inactive) and -23.1% (inactive)
- inhibition [8, 21]: -6.19% and -20.5%
- inhibition [8, 22]: -14.1% and -19.5%
- inhibition [9, 29]: 15.2% and -17.7%
- inhibition ([9]; at 0.5 µM): 3.2% (inactive) and -8.35% (inactive)
- inhibition [9, 30]: 8.98% and -4%
- inhibition ([10]; at 0.5 µM): 4.09% (inactive) and -6.96% (inactive)
- inhibition [10, 31]: 0.597% and -11.9%
- inhibition [10, 32]: 7.1% and 3.7%
- inhibition ([11]; at 0.5 µM): 11% (inactive) and 18.2% (inactive)
- inhibition [11, 33]: 2.64% and 8.45%
- inhibition [11, 34]: 15.2% and 23.1%
- inhibition ([11]; single agent, at 0.05 µM): 8.77% and 29.2%
- inhibition ([11]; single agent, at 5 µM): 44.7% and 52.9%

SMILES: Cc1cn(-c2cc(NC(=O)c3ccc(C)c(Nc4nccc(-c5cccnc5)n4)c3)cc(C(F)(F)F)c2)cn1
- liver cell % of control [3]: 96.6% and 104% and 98.4%
- parasite % of control [3]: 40.6% (inactive) and 49.1% (inactive) and 89.8% (inactive)
